This note sets out measurements from PubChem BioAssay (NCI).

Molecules are shown by their SMILES. This is part of a sample that, as a whole, favours compounds with a hit. Of some 83,000 tested, about 20% had one in any assay.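 Each cell line was grown in a 96-well plate and treated with one concentration of compound for 48 hours. Values below 10 were considered active.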 Values without a mark were called inactive. Active and inactive are the calls of the source.

Some test systems named below: NCI-H23 lung; NCI-H226 lung; NCI-H322M lung; HOP-62 NSCLC; NCI-H460 lung; HOP-92 NSCLC; NCI-H522 lung; A549/ATCC NSCLC; 786-0 renal; COLO 205 colon; DU-145 prostate; K-562 leukemia; MALME-3M melanoma; MDA-MB-231 breast; RXF 393 renal; SF-268 CNS; SF-295 CNS; SF-539 CNS; UACC-257 melanoma; M14 melanoma.
What all share (assay): NCI-60 one-dose screen, 48 h (100 = growth as untreated, 0 = no growth, -100 = all killed)
What all share (conditions): 10 µM unless noted

Turning to `COc1cc(Nc2nc3ccccc3cc2C(=O)Nc2ccc(F)c(F)c2)cc(OC)c1OC`, the growth in the assay with NCI-H23 lung was 9.57% (active); with NCI-H226 lung, 22.1%; with NCI-H322M lung it was 53%; in the assay with HOP-62 NSCLC, 46%; with NCI-H460 lung it was 9.51% (active); in the assay with HOP-92 NSCLC it was 1.01% (active). The growth is 20.4% in the assay on NCI-H522 lung; 22.7% in the assay on A549/ATCC NSCLC; 34.5% in the assay with 786-0 renal; 9.14% (active) with COLO 205 colon; 30% in the assay with DU-145 prostate; 16.8% with K-562 leukemia. Also, the growth was 51.5% in the assay on MALME-3M melanoma; 30.5% in the assay on MDA-MB-231 breast; 68.3% with RXF 393 renal; 40.4% with SF-268 CNS; 14.2% in the assay on SF-295 CNS; 37.9% in the assay on SF-539 CNS. Moreover, the growth in the assay on UACC-257 melanoma is 52.3%; in the assay on M14 melanoma, 24.4%.
For `COc1ccc(N2CCN(S(=O)(=O)c3oc(-c4ccccc4)nc3C#N)CC2)cc1`, the growth in the assay on NCI-H23 lung was 57.3%; in the assay with NCI-H226 lung, 64.5%; in the assay on NCI-H322M lung, 97.6%; in the assay with HOP-62 NSCLC it was 106%; in the assay on NCI-H460 lung, 94.8%; in the assay on HOP-92 NSCLC it was 101%. Also, the growth in the assay on NCI-H522 lung was 25.2%; with A549/ATCC NSCLC it was 99.4%; in the assay with 786-0 renal, 85.5%; in the assay on COLO 205 colon it was 80%; with DU-145 prostate, 104%; in the assay on K-562 leukemia, 15.3%. Besides, the growth was 69.6% in the assay on MALME-3M melanoma; 77.2% with MDA-MB-231 breast; 66.4% in the assay on RXF 393 renal; 102% in the assay on SF-268 CNS; 104% in the assay on SF-295 CNS; 68.2% in the assay with SF-539 CNS. Moreover, the growth with UACC-257 melanoma is 88%; with M14 melanoma, 47.4%.
As for `Nc1ncc(-c2ccc3ncnc(N4CCc5ccc(Cl)cc54)c3c2)cc1C(F)(F)F`, the growth was 35.4% with NCI-H23 lung; 20.5% in the assay with NCI-H226 lung; 7.25% (active) in the assay on NCI-H322M lung; 17.3% in the assay with HOP-62 NSCLC; 18.1% in the assay on NCI-H460 lung; -7.6% (active) with HOP-92 NSCLC. The growth in the assay with NCI-H522 lung was 14.1%; in the assay on A549/ATCC NSCLC it was 13.5%; with 786-0 renal, 8.59% (active); with COLO 205 colon, 7.3% (active); in the assay on DU-145 prostate, 17.6%; in the assay on K-562 leukemia, 30.5%. Also, the growth was -0.57% (active) with MALME-3M melanoma; 21.8% in the assay on MDA-MB-231 breast; -38.8% (active) in the assay on RXF 393 renal; 22.4% in the assay on SF-268 CNS; 19.3% in the assay with SF-295 CNS; 2.93% (active) in the assay on SF-539 CNS. Further, the growth in the assay on UACC-257 melanoma was 29.3%; in the assay on M14 melanoma, 26.7%.
Regarding `O=C1/C(=C/c2ccccc2)CN(C(=O)C(Cl)Cl)C/C1=C\c1ccccc1`, the growth in the assay on NCI-H23 lung was -56.5% (active); with NCI-H226 lung, 95.6%; in the assay on NCI-H322M lung, 37.4%; in the assay on HOP-62 NSCLC it was 75.2%; with NCI-H460 lung it was -29.7% (active); in the assay with HOP-92 NSCLC, 41.8%. Also, the growth with NCI-H522 lung is -0.507% (active); in the assay on A549/ATCC NSCLC it was 20.8%; with 786-0 renal, -15.8% (active); with COLO 205 colon, -1.12% (active); in the assay on DU-145 prostate it was -14.3% (active); in the assay on K-562 leukemia it was 2.57% (active). The growth is -38.5% (active) with MALME-3M melanoma; -3.43% (active) in the assay with MDA-MB-231 breast; -35.2% (active) with RXF 393 renal; 35.7% in the assay on SF-268 CNS; -1.45% (active) with SF-295 CNS; -14.9% (active) in the assay with SF-539 CNS. The growth was 25% with UACC-257 melanoma and -27.6% (active) with M14 melanoma.
Take `Brc1ccc(/C=C(/C2=NCCN2)n2ccc3ccccc32)cc1`: the growth in the assay on NCI-H23 lung was 87%; in the assay with NCI-H226 lung, 62.1%; with NCI-H322M lung it was 75.7%; in the assay with HOP-62 NSCLC it was 68.3%; with NCI-H460 lung, 76.4%; in the assay on HOP-92 NSCLC it was 34.3%. In addition, the growth in the assay on NCI-H522 lung was 62.7%; in the assay on A549/ATCC NSCLC it was 77.9%; in the assay with 786-0 renal it was 81.6%; in the assay on COLO 205 colon, 64.8%; with DU-145 prostate it was 63.1%; in the assay with K-562 leukemia it was 45.7%. The growth with MALME-3M melanoma is 75.4%; with MDA-MB-231 breast it was 58.9%; in the assay on RXF 393 renal, 50.6%; in the assay on SF-268 CNS, 77.7%; with SF-295 CNS, 85.1%; in the assay with SF-539 CNS, 88.8%. Besides, the figures for the growth in the assay on UACC-257 melanoma and in the assay on M14 melanoma were 78.8% and 65.1%, respectively.
On to `Cc1ccc(-c2nc3nc(-c4ccc(Br)cc4)nc(N4CCCNCC4)c3o2)cc1`, for which the growth in the assay on NCI-H23 lung was 97.9%; with NCI-H226 lung it was 103%; in the assay on NCI-H322M lung, 68.9%; in the assay with HOP-62 NSCLC, 82%; with NCI-H460 lung, -73% (active); in the assay with HOP-92 NSCLC it was 91.7%. The growth with NCI-H522 lung was 72.6%; in the assay with A549/ATCC NSCLC, -74.7% (active); with 786-0 renal, -90.6% (active); in the assay on COLO 205 colon it was -49% (active); in the assay on DU-145 prostate, 14.2%; in the assay on K-562 leukemia, -48.4% (active). The growth in the assay with MALME-3M melanoma was 88.3%; in the assay with MDA-MB-231 breast, -57% (active); in the assay on RXF 393 renal, 87.1%; in the assay with SF-268 CNS, 98.6%; in the assay on SF-295 CNS, 69.2%; with SF-539 CNS, 3.79% (active). The growth was 103% in the assay with UACC-257 melanoma and -54.2% (active) in the assay on M14 melanoma.
Consider `Cc1ccc(/C=C/c2c(C(=O)/C=C/c3ccccc3)c(C)nc3ccccc23)cc1`, for which the growth with NCI-H23 lung was 27.5%; with NCI-H226 lung it was 43.6%; with NCI-H322M lung, 46.8%; in the assay on HOP-62 NSCLC it was -18% (active); with NCI-H460 lung it was -9.62% (active); with HOP-92 NSCLC, 89.4%. Also, the growth in the assay on NCI-H522 lung was 11.1%; in the assay on A549/ATCC NSCLC it was 30.8%; with 786-0 renal, 25.8%; in the assay on COLO 205 colon it was 12.7%; in the assay on DU-145 prostate, 12.8%; with K-562 leukemia it was 8.62% (active). The growth is -1.88% (active) in the assay on MALME-3M melanoma; 30.8% in the assay with MDA-MB-231 breast; -3.35% (active) with RXF 393 renal; 54.1% in the assay on SF-268 CNS; 31.9% in the assay on SF-295 CNS; -23.2% (active) with SF-539 CNS. The growth is 12.3% with UACC-257 melanoma and 17.6% in the assay with M14 melanoma.
